# RECQ1 helicase – qHTS Assay for Inhibitors of RecQ-Like Dna Helicase 1 (RECQ1); Potency, µM (titrated, usually from 57.3 µM), actives largely listed as inhibitors; RECQ1 DNA unwinding, red fluorescence kinetic read; 0.54% of 240,000 active; AID 2549, 2010; ATP-dependent DNA helicase Q1 (Homo sapiens), P46063; further: nearly all actives have a fitted effect of over 30% in size
# Target sequence (P46063 whole entry, looked up): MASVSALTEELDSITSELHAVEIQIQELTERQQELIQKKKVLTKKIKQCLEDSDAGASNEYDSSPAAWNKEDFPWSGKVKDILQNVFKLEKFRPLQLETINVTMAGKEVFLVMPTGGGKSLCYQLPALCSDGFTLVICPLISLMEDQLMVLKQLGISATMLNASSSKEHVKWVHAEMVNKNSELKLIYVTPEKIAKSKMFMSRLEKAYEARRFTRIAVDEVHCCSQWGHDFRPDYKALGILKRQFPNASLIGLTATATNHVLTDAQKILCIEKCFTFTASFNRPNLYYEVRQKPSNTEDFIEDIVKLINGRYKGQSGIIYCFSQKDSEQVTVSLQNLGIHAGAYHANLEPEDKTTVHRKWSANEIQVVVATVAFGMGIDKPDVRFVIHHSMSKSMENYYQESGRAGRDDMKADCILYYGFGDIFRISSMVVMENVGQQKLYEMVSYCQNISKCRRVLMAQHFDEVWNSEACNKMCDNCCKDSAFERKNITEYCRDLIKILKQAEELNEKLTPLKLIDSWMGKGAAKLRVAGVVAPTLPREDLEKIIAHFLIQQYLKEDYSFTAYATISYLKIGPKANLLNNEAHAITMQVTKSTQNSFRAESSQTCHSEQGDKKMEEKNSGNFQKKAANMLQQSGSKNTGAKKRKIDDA
#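 RECQ1T1 50 nM; forked duplex (20 bp + 30-nt ss tails) 200 nM, ATP 2 mM final; pH 8.0, 2 mM MgCl2, 2.5 ug/ml poly(dI-dC); 15 min compound preincubation; discontinuous kinetic read over 2 h at RT.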
# FEN1 inhibitor – qHTS Assay for the Inhibitors of Human Flap endonuclease 1 (FEN1) | AID 588795, 2011 | P39748 | Potency, µM (doses to about 114 µM), hits mostly inhibitors | Recombinant FEN1 flap cleavage, fluorescence, 15 min | 0.35% of 390,000 active; further: nearly all actives have a fitted effect of over 65% in size
#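 Reaction started by adding substrate (50 nM final) to 10 nM enzyme after 15 min room-temperature compound preincubation. Reads at 0 and 15 min, with data normalized and fitted to a four-parameter Hill equation.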
# APE1 inh – qHTS Assay for Inhibitors of the Human Apurinic/apyrimidinic Endonuclease 1 (APE1). DNA repair nuclease/redox regulator APEX1 (Homo sapiens), P27695. recombinant APE1, TAMRA/BHQ-2 abasic DNA cleavage fluorescence. Potency, µM (titrated, usually from 65.8 µM), most hits filed as inhibitors. 0.35% of 350,000 active. AID 2517, 2012; further: nearly all actives have a fitted effect of over 55% in size
#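 Step 1: APE1 (0.75 nM) with compound, 15 min RT. Step 2: add 50 nM fluorophore/quencher THF duplex. Step 3: three fluorescence reads 60 s apart (525/598 nm); read 3 minus read 1 = reaction progress.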
# PI5P4Ka inh – qHTS for Inhibitors of phosphatidylinositol 5-phosphate 4-kinase (PI5P4K). Phosphatidylinositol 5-phosphate 4-kinase type-2 alpha (Homo sapiens), P48426. PI5P4Kalpha enzyme, ADP-Glo luminescence, 60 min; hits give low values. max response, %. 1.2% of 330,000 active. AID 652105, 2013; active means max response of -50% or lower; inconclusive means between -30% and -50%; inactive means -30% or higher; further: value at the top dose of about 77 µM
#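 qHTS, 1536-well: enzyme/substrate mix, compound by pin tool, 5 microM ATP final; RT 60 min; ADP-Glo reagents 1 (45 min) then 2 (30 min); luminescence.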
# BLM helicase inh – qHTS Assay for Inhibitors of Bloom's syndrome helicase (BLM); recombinant BLM DNA unwinding, fluorescence dequenching; Potency, µM (top dose mostly 56.1 µM), hits mostly inhibitors; RecQ-like DNA helicase BLM (Homo sapiens), P54132; 0.2% of 350,000 active; further: nearly all actives have a fitted effect of over 35% in size
# WRN inhibitor – qHTS for Inhibitors of WRN Helicase | Bifunctional 3'-5' exonuclease/ATP-dependent helicase WRN (Homo sapiens), Q14191 | WRN helicase unwinding, fluorescent forked duplex, kinetic | Potency, µM (doses to about 114 µM), most hits filed as inhibitors | 0.46% of 360,000 active | AID 651768, 2012; further: nearly all actives have a fitted effect of over 55% in size
#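 WRN at 20 nM final was preincubated with compound for 15 min at room temperature; reaction started with 100 nM forked duplex oligonucleotide carrying fluorophore and quencher plus 2 mM ATP (final). Unwinding followed kinetically by red fluorescence (ex 525/em 598 nm).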
# ADP-Glo counter – qHTS for Inhibitors of PI5P4K: ADP-Glo counter assay; shares compounds with PI5P4Ka inh; ADP-Glo detection counter-screen, luciferase luminescence, no enzyme; Potency, µM (highest dose often 76.9 µM), usual class: inhibitors; 1,100 tested, under 10 active
# Hits are given with their value; n = inactive; u = inconclusive; x = no result given; [ ] = remark or other dose. A selection: hits, their analogues and other compounds. The true share with any hit is near 1.5%. Unless noted, the call rests on the fitted dose curve; in most records, active means well fitted curve in the direction sought with a large enough effect; inconclusive means small, poorly fitted or top-dose-only effect, or another doubt; inactive means no such curve, though single readings can be large; an effect the other way counts as inactive or inconclusive.
SMILES,RECQ1 helicase,FEN1 inhibitor,APE1 inh,PI5P4Ka inh,BLM helicase inh,WRN inhibitor,ADP-Glo counter
Cc1cccc(OCC(=O)Nc2ccc(Cl)c(-c3nc4ncccc4o3)c2)c1C,x,n,x,x,n,x,x
O=C(N/N=C/c1c[nH]c2ccccc12)c1ccccc1Cl,x,n,n,n,n,n,x
COCCN(C(=O)COC(=O)c1cc2c(s1)CCCC2)c1c(N)n(Cc2ccccc2)c(=O)[nH]c1=O,x,n,n,-56,x,n[11.6 µM],n
COc1ccccc1CNc1nc(Nc2cccc(-c3cnco3)c2)c2sccc2n1,x,x,x,x,x,n,n
Cc1ccc(CNC(=O)C2CCN(C(=O)N3CC(C)Oc4ccc(Cl)cc43)CC2)cc1 (configuration not stated),x,n,x,x,n,x,x
O=C(NCc1ccc2c(c1)OCO2)c1cc2ncc(Br)cn2n1,n,n,u,-65,n,u,n
NC(=O)c1ccsc1NC(=O)COC(=O)c1nc(Cl)ccc1Cl,x,n,n,-53,x,n,n
Cc1cc(C)c2c(n1)nn1c(C)c(CCC(=O)Nc3ccc(C)c(Cl)c3)c(C)nc21,x,n,x,x,n,x,x
CCN(c1ccccc1)c1nc(N)nc(C#N)n1,x,n,x,x,x,x,x
COC(=O)Nc1ccc(S(=O)(=O)N2CCC(C(=O)N3CCC(C)CC3)CC2)cc1,n,n,n,-80,n,n,n
COc1ccccc1-c1nc2c(c(SCc3cc(C)ccc3C)n1)Cc1c(CO)cnc(C)c1O2,x,n,x,x,n,x,x
COc1ccccc1N1CCN(C(=O)Cn2c(=O)nc(-c3ccccc3)c3cc(Cl)ccc32)CC1,x,n,x,x,n,x,x
CSc1nc(SCC(=O)O)c2sc3nc(-c4ccccc4)c4c(c3c2n1)CCC4,n,u,u,n,n,u,x
c1csc(-c2nn3c(-c4ccncc4)nnc3s2)c1,n,x,n,x,n,x,x
Cc1ccccc1CN1C(=O)C(C)Sc2ccc(-c3ccco3)cc21 (configuration not stated),x,x,x,-54,x,n,n
N#Cc1c(SCC(=O)Nc2nccs2)sc2c(O)cc(=O)[nH]c12,x,45µM,n,-94,n,56µM,n
CCc1ccc(NC(=O)CSc2nc3c([nH]c4ccccc43)c(=O)n2C)cc1,x,n,x,x,n,x,x
CCOc1ccc2c(c1)NC(c1cccs1)=NC(c1ccc(F)cc1)=N2,x,n,x,x,n,x,x
O=C(CCC(=O)c1cccs1)Nc1ccc(N2CCCCC2)cc1,n,n,n,-76,n,n[11.6 µM],n
O=C(c1ccco1)N1CCN(C(=O)c2ccc(-c3ccc([N+](=O)[O-])cc3)o2)CC1,x,79µM,u,-74,x,u,n
CC(C)N1CCc2c(sc(NC(=O)CN3C(=O)c4ccccc4C3=O)c2C(N)=O)C1,n,n,n,n,n,n,x
O=C(CCC(=O)c1cccs1)Nc1ncccc1O,x,n,n,-56,x,n,n
COc1ccc(-c2cc(CNc3nc(NC(C)C)nc4cc(-c5ccccc5)sc34)on2)cc1,x,x,x,x,x,n,n
O=c1cc(CN2CCN(S(=O)(=O)c3cccc(Cl)c3)CC2)c2ccc(O)cc2o1,x,n,n,-74,x,n[11.6 µM],n
COC(=O)Nc1ccc(S(=O)(=O)N2CCC(C)CC2)cc1,n,n,n,x,n,n,x
SMILES,RECQ1 helicase,FEN1 inhibitor,APE1 inh,PI5P4Ka inh,BLM helicase inh,WRN inhibitor,ADP-Glo counter
O=C(NCc1ccccc1)C(c1ccccc1)n1c(=O)c(-c2ccco2)nc2ccccc21 (configuration not stated),x,x,x,-64,x,n,n
CCOC(=O)c1c(C)oc2c1c(C(c1ccncc1)N1CCOCC1)c(O)c1ccccc12 (configuration not stated),n,n,u,n,n,n,x
COc1ccc(Nc2ccc(Cl)cc2)c(C(=O)O)c1,n,n,n,-52,n,n,n
COc1ccc(-c2noc(C3CC(=O)N(c4ccc(C)c(F)c4)C3)n2)c(OC)c1 (configuration not stated),x,n,x,x,n,x,x
C=C(C)Cn1c(SCC(=O)Nc2cccc(C)c2)nc2sc3c(c2c1=O)CCCC3,x,n,x,x,n,x,x
O=c1cc(-c2ccccc2)[nH]n1-c1nc2ccccc2[nH]1,n,n,n,-76,n,n,n
O=C(c1ccco1)N1CCN(c2ncnc3c2[nH]c2ccc(Br)cc23)CC1,n,u,n,-50,n,n,n
COc1ccc(CCn2c(C)ccc2C)cc1OC,n,x,n,x,n,x,x
Cc1ccc(C)c(OC(C)C(=O)Nc2ccc(S(=O)(=O)Nc3nccs3)cc2)c1 (configuration not stated),x,u,n[12.4 µM],-62,n,u,n
O=C(CSc1nc2[nH]c(=O)cc(O)c2s1)Nc1ccc(Cl)c(C(F)(F)F)c1,x,n,n,-54,x,n,n
COc1ccc(C2C(C#N)=C(N)Oc3c2oc(CO)cc3=O)cc1 (configuration not stated),n,n,n,n,n,n,x
COc1ccccc1CNc1nc(NCc2ccc3occc3c2)c2sccc2n1,x,x,x,x,x,n,n
CCc1ccc(NC(=O)CC2C(=O)N(c3ccc(Cl)cc3)C(=O)N2Cc2cccs2)cc1 (configuration not stated),x,n,x,x,n,x,x
O=C(c1ccc(F)cc1)c1cc2ccc(O)cc2oc1=O,x,n,n,-73,n,n,u
COc1cc2nc(COc3ccccc3[N+](=O)[O-])oc(=O)c2cc1OC,n,n,n,-57,n,n,n
Cc1c(-c2cc(C(=O)O)on2)cnn1C,n,n,u,-51,n,n,n
CC(C)(C)NC(=O)Nc1ccc(Cn2cc(C(F)(F)F)ccc2=O)cc1,n,n,n,-55,n,n,n
CCOC(=O)C1(C)CCCN(C(=O)c2ccccc2C(F)(F)F)C1 (configuration not stated),x,x,x,-79,x,n,n
COC(=O)c1ccc2nc(-c3ccco3)c(Cc3ccc(OC)cc3C)n2c1,x,x,x,-80,x,n,n
CC(=O)Nc1ccc(CNc2nc(NC(C)C)nc3cc(-c4ccccc4)sc23)cc1,x,x,x,x,x,n,n
Cc1cccc(-n2c(SCC(N)=O)nc3c(c2=O)C2(CCCC2)Cc2ccccc2-3)c1,n,n,n,-56,n,n,n
NCC(O)COc1cccc2ccccc12 (configuration not stated),n,x,n,x,x,x,x
O=C(CSc1nncn1-c1ccccc1)Nc1ccc(N2CCOCC2)cc1,n,n,n,-56,n,u,n
CN(C)S(=O)(=O)c1cccc(C(=O)OCC(=O)Nc2sccc2C(N)=O)c1,n,n,n,-66,n,u,n
Cc1nc(NC(=O)c2ccccc2)sc1-c1cc(C(=O)N2CCOCC2)nn1CCO,x,x,x,n,x,n,x
